From PubChem BioAssay
Results filed as inconclusive are left out. Activity calls are given as the source filed them.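 How the source made its calls, unless noted: active means normalized viability below 100% at a tested concentration; inactive means the rest.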

Tests used:
[1] = viability loss in pontine glioma line – cell-based, SU-DIPG-XVII, MIPE5.0, CellTiter-Glo, qHTS, dose response (AID 1347060; cut-off not given, nearly all actives have AC50 up to about 26 µM;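 on AC50: cells exposed to compound for 48 hours before viability readout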); conditions: CellTiter-Glo ATP luminescence
[2] = viability loss in pontine glioma line – cell-based, SU-DIPG-XIII, MIPE4.0, CellTiter-Glo, qHTS, dose response (AID 1347061; cut-off not given, nearly all actives have AC50 up to about 37 µM;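 further: cells exposed to compound for 48 hours before readout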); conditions: CellTiter-Glo ATP luminescence
[3] = viability loss in pontine glioma line – cell-based, JHH-DIPG-1, MIPE4.0, CellTiter-Glo, qHTS, dose response (AID 1347062; cut-off not given, nearly all actives have AC50 up to about 27 µM;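 on AC50: cells exposed to compound for two days before readout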); conditions: JHH-DIPG-1 viability, CellTiter-Glo ATP luminescence
[4] = viability loss in pontine glioma line – cell-based, SU-DIPG-IV, MIPE4.0, CellTiter-Glo, qHTS, dose response (AID 1347063; cut-off not given, nearly all actives have AC50 up to about 30 µM;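 further: compound exposure lasted 48 hours before the viability readout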); conditions: CellTiter-Glo ATP luminescence
[5] = viability loss in pontine glioma line – cell-based, SU-DIPG-XIII, MIPE5.0, CellTiter-Glo, qHTS, dose response (AID 1347064; cut-off not given, nearly all actives have AC50 up to about 23 µM;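 on AC50: cells exposed to compound for 48 hours before the viability read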); conditions: CellTiter-Glo ATP luminescence
[6] = viability loss in pontine glioma line – cell-based, SU-DIPG-XXV, MIPE5.0, CellTiter-Glo, qHTS, dose response (AID 1347065; cut-off not given, nearly all actives have AC50 up to about 26 µM;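 further: cells exposed to compound for 48 hours before ATP readout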); conditions: CellTiter-Glo ATP luminescence
[7] = growth inhibition of DIPG cells – cell-based, MIPE4.0 library, CellTiter-Glo luminescence, qHTS (AID 1347066; cut-off not given, nearly all actives have AC50 up to about 30 µM;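 further: cells exposed to compound for 48 hours before readout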); conditions: SU-DIPG-VI viability, CellTiter-Glo ATP luminescence
[8] = JHH-DIPG-1 glioma cell viability, MIPE5.0 library, CellTiter-Glo luminescence, qHTS (AID 1347067; cut-off not given, nearly all actives have AC50 up to about 26 µM;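 further: cells exposed to compound for 48 hours before readout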); conditions: JHH-DIPG-1 glioma viability, CellTiter-Glo ATP luminescence
[9] = growth inhibition of DIPG cells – cell-based, MIPE5.0 library, qHTS (AID 1347068; cut-off not given, nearly all actives have IC50 up to about 30 µM); conditions: SU-DIPG-XXV viability
[10] = viability loss with induced miR-34 in A549 – imaging, A549 dox-inducible miR-34, nuclei and caspase counts, primary screen (AID 1347080;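 active means compounds whose cell count with miR-34 switched on is under 0.7 times the count with it off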); conditions: A549 miR-34 inducible, Hoechst nuclei count, 48 h
[11] = MELAS cybrid and Rieske KO viability enhancers – cell-based, MELAS cybrids, Rieske KO mouse fibroblasts, CellTiter-Glo, primary screen (AID 1508586;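 active means mean z-score across replicates of 1.96 or higher in either the MELAS or the Rieske mutant cell line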;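 further: z relative to plate mean and SD of compound and empty wells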); conditions: low glucose
[12] = drug combination growth inhibition, ovarian cancer – cell-based, oncology-focused library, rucaparib conditional, profiling panel (AID 1508598); conditions: patient-derived ovarian cancer cells, CellTiter-Glo viability, 144 h, stronger effect = lower value

## O=C(Nc1c(Cl)cncc1Cl)c1ccc(OC(F)F)c(OCC2CC2)c1
[1]
  outcome: inactive
[2]
  outcome: inactive
[3]
  outcome: inactive
[4]
  outcome: inactive
[5]
  outcome: inactive
[6]
  outcome: inactive
[7]
  outcome: inactive
[8]
  outcome: inactive
[9]
  outcome: inactive
[10]; stronger effect = lower value, cell number ratio, induced over uninduced
  fold change: 0.886 (inactive)
[10]; measured here: relative caspase fold change +Dox/-Dox
  fold change: 1.06
[10]; measured here: total cells with miR-34 induction, stronger effect = lower value
  cell count: 8020
[10]; measured here: total cells without miR-34 induction
  cell count: 9050
[11]; MELAS cybrid survival, CellTiter-Glo 48 h, stronger effect = higher value
  z-score: -0.193 (inactive)
[11]; Rieske KO mouse fibroblast survival, CellTiter-Glo 72 h
  z-score: -1.74

## Cc1cc(N2CCOCC2)cc2[nH]c(-c3c(NC[C@@H](O)c4cccc(Cl)c4)cc[nH]c3=O)nc12
[1]
  AC50: 0.742 µM (active)
[2]
  AC50: 1.48 µM (active)
[3]
  AC50: 13.2 µM (active)
[4]
  AC50: 7.43 µM (active)
[5]
  AC50: 0.209 µM (active)
[6]
  AC50: 0.263 µM (active)
[7]
  AC50: 0.0526 µM (active)
[8]
  AC50: 3.72 µM (active)
[9]
  outcome: inactive
[12]; at 0.000305 µM, OCI-C5x cells, with rucaparib 10 µM, 100% = cells with rucaparib alone
  viability: 117% (inactive)
[12]; at 0.000305 µM, OCI-C5x cells, without rucaparib
  viability: 119% (inactive)
[12]; at 0.000305 µM, OCI-P5x cells, with rucaparib 20 µM, 100% = cells with rucaparib alone
  viability: 135% (inactive)
[12]; at 0.000305 µM, OCI-P5x cells, without rucaparib
  viability: 99.5% (active)
[12]; at 0.00122 µM, OCI-C5x cells, with rucaparib 10 µM, 100% = cells with rucaparib alone
  viability: 126% (inactive)
[12]; at 0.00122 µM, OCI-C5x cells, without rucaparib
  viability: 114% (inactive)
[12]; at 0.00122 µM, OCI-P5x cells, with rucaparib 20 µM, 100% = cells with rucaparib alone
  viability: 133% (inactive)
[12]; at 0.00122 µM, OCI-P5x cells, without rucaparib
  viability: 97.6% (active)
[12]; at 0.00488 µM, OCI-C5x cells, with rucaparib 10 µM, 100% = cells with rucaparib alone
  viability: 123% (inactive)
[12]; at 0.00488 µM, OCI-C5x cells, without rucaparib
  viability: 109% (inactive)
[12]; at 0.00488 µM, OCI-P5x cells, with rucaparib 20 µM, 100% = cells with rucaparib alone
  viability: 130% (inactive)
[12]; at 0.00488 µM, OCI-P5x cells, without rucaparib
  viability: 98.9% (active)
[12]; at 0.0195 µM, OCI-C5x cells, with rucaparib 10 µM, 100% = cells with rucaparib alone
  viability: 119% (inactive)
[12]; at 0.0195 µM, OCI-C5x cells, without rucaparib
  viability: 118% (inactive)
[12]; at 0.0195 µM, OCI-P5x cells, with rucaparib 20 µM, 100% = cells with rucaparib alone
  viability: 133% (inactive)
[12]; at 0.0195 µM, OCI-P5x cells, without rucaparib
  viability: 96.1% (active)
[12]; at 0.0781 µM, OCI-C5x cells, with rucaparib 10 µM, 100% = cells with rucaparib alone
  viability: 126% (inactive)
[12]; at 0.0781 µM, OCI-C5x cells, without rucaparib
  viability: 123% (inactive)
[12]; at 0.0781 µM, OCI-P5x cells, with rucaparib 20 µM, 100% = cells with rucaparib alone
  viability: 118% (inactive)
[12]; at 0.0781 µM, OCI-P5x cells, without rucaparib
  viability: 83.6% (active)
[12]; at 0.313 µM, OCI-C5x cells, with rucaparib 10 µM, 100% = cells with rucaparib alone
  viability: 123% (inactive)
[12]; at 0.313 µM, OCI-C5x cells, without rucaparib
  viability: 123% (inactive)
[12]; at 0.313 µM, OCI-P5x cells, with rucaparib 20 µM, 100% = cells with rucaparib alone
  viability: 79.9% (active)
[12]; at 0.313 µM, OCI-P5x cells, without rucaparib
  viability: 66.6% (active)
[12]; at 1.25 µM, OCI-C5x cells, with rucaparib 10 µM, 100% = cells with rucaparib alone
  viability: 133% (inactive)
[12]; at 1.25 µM, OCI-C5x cells, without rucaparib
  viability: 126% (inactive)
[12]; at 1.25 µM, OCI-P5x cells, with rucaparib 20 µM, 100% = cells with rucaparib alone
  viability: 41.4% (active)
[12]; at 1.25 µM, OCI-P5x cells, without rucaparib
  viability: 53.5% (active)
[12]; at 5 µM, OCI-C5x cells, with rucaparib 10 µM, 100% = cells with rucaparib alone
  viability: 37.3% (active)
[12]; at 5 µM, OCI-C5x cells, without rucaparib
  viability: 80.4% (active)
[12]; at 5 µM, OCI-P5x cells, with rucaparib 20 µM, 100% = cells with rucaparib alone
  viability: 0.53% (active)
[12]; at 5 µM, OCI-P5x cells, without rucaparib
  viability: 12.5% (active)
